Screening data (PubChem BioAssay)
The list is not random: actives were taken first. Their share in the collection is about 11%.
HPGD inh: blocks human HPGD enzyme activity | P15428 | purified HPGD, NADH fluorescence kinetic, PGE2 substrate | Potency, µM, actives largely listed as inhibitors | actives 4.3% (n = 150,000)
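NADH formation kinetics: reaction with 30 uM PGE2 and 1 mM NAD+ (final), 20 nM enzyme, Tris-HCl pH 8 with Tween 20, after 15 min compound preincubation at room temperature. Fluorescence change, last versus first of five reads.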
ALDH1A1 block: blocks purified human ALDH1A1 activity. Purified ALDH1A1, NADH fluorescence, propionaldehyde substrate. Potency, µM (top dose mostly 75.3 µM), most hits filed as inhibitors. actives 7.3% (n = 220,000). AID 1030
Target sequence (P00352 whole entry, looked up): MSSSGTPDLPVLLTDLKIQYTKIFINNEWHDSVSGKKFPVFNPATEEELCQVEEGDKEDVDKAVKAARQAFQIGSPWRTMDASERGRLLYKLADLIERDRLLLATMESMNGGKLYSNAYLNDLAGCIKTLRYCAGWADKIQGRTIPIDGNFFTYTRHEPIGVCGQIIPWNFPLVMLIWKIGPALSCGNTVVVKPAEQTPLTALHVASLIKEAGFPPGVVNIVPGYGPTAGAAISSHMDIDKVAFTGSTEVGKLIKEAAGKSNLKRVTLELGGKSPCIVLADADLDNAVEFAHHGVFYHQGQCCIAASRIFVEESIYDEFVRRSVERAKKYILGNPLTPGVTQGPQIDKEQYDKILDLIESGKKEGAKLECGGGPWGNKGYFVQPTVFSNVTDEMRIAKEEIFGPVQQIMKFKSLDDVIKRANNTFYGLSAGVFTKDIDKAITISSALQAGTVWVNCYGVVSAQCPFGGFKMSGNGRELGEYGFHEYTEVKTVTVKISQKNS
PNC assembly inh: inhibitors of perinucleolar compartment assembly. activity change (PNC), negative = inhibition, % at 10 µM. actives 3.1% (n = 140,000). PC3M PTB-GFP, PNC prevalence imaging, 16 h; stronger effect = lower value;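 active = readout at or below -70, meaning at least 70% loss of cells showing the perinucleolar compartment, a nuclear body marking cancer cells; inconclusive = readout between -30 and a set limit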
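Compounds are pinned in duplicate onto adhered PC3M cells stably expressing GFP-tagged PTB and incubated 16 h at 37 C. Cells are then fixed, nuclei stained with Hoechst, and PNC-positive cells counted.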
Large screens that a line does not name were inactive. Unless noted, calls come from the whole dose curve; as a rule, active = well fitted inhibition curve with a large enough effect (not every such curve was filed as active); inconclusive = small, poorly fitted or top-dose-only effect, or another doubt; inactive = no such curve, though single readings can be large or run the other way.

CCOC(=O)c1nnn(-c2nonc2N)c1CN1CCCCCC1	ALDH1A1 block 2.2µM
Cc1cccc(-n2c(CNC(=O)c3ccc(S(=O)(=O)N(C)C)cc3)nnc2SCC(=O)Nc2ccc(F)cc2)c1	ALDH1A1 block 0.45µM, PNC assembly inh inconclusive
COc1ccc(N(CC(=O)NN=C2CCCCCCC2)S(=O)(=O)c2ccccc2)cc1	ALDH1A1 block inconclusive
O=C(Nc1ccc(Cl)cc1)[C@@H]1[C@@H]2C(=O)N(c3ccc(Cl)cc3Cl)C(=O)[C@@H]2[C@H]2C=CC=NN21	HPGD inh 28µM, ALDH1A1 block 22µM
CCC1=NC(c2ccccc2OC)N(O)C1(C)C (stereo not drawn)	ALDH1A1 block inconclusive
Cc1ccccc1C(=O)NC(=S)Nc1ccc(S(=O)(=O)N2CCN(C)CC2)cc1	HPGD inh inconclusive, ALDH1A1 block 10µM
Cc1cc(C)nc(SCc2cc(=O)c(OC(=O)c3ccc(Cl)c([N+](=O)[O-])c3)co2)n1	HPGD inh 11µM
COc1ccc(NC(=S)NC(=O)c2csnn2)cc1	none (no result: HPGD inh, PNC assembly inh)
O=C1CC(C(=O)Nc2ccc(F)c(Cl)c2)N=C(N2CCCCC2)N1 (stereo not drawn)	none
CC(Oc1ccc(F)cc1)C(=O)/C=C\N(C)C (stereo not drawn)	PNC assembly inh -88
O=C(c1ccccc1)N1CCN(C(=S)NCc2ccc3c(c2)OCO3)CC1	HPGD inh 31.6µM, ALDH1A1 block 17.8µM
N/C(Cc1cccc2ccccc12)=N\OC(=O)Cc1cccs1	HPGD inh 28µM, ALDH1A1 block inconclusive
CCCCn1c(SCC2CCCO2)nc2cc(S(N)(=O)=O)ccc21 (stereo not drawn)	none
COc1ccc(NS(=O)(=O)c2c(F)cc(F)c(Cl)c2F)cc1S(=O)(=O)N1CCCCC1	none
CC(=O)NC1C(Oc2ccccc2C)OC2COC(c3ccco3)OC2C1O (stereo not drawn)	none
Cc1cc(C)n(CCc2nc(-c3cccs3)cs2)n1	ALDH1A1 block inconclusive
O=C1Nc2ccccc2/C1=C/c1cccnc1	none (no result: HPGD inh, PNC assembly inh)
CCOC(=O)NC(=S)Nc1c(C)n(C)n(-c2ccccc2)c1=O	none (no result: HPGD inh, PNC assembly inh)
COc1ccc(C2C(C#N)=C(N)SC(N)=C2C#N)cc1OC	HPGD inh 15.8µM, ALDH1A1 block 28.2µM, PNC assembly inh inconclusive
N#CC1=C2SCC(O)(c3ccccc3)N2C(=O)CC1c1ccccc1 (stereo not drawn)	ALDH1A1 block inconclusive, PNC assembly inh inconclusive
O=C(/C=C/c1ccco1)Nc1ccccc1N1CCCC1	none (no result: HPGD inh, PNC assembly inh)
O=C(CSc1nnc(SCC(=O)NCc2ccc3c(c2)OCO3)s1)NCc1ccc2c(c1)OCO2	PNC assembly inh inconclusive
O=C(c1ccncc1)N1CCC2(CCCN(c3ncccn3)C2)CC1	none (no result: PNC assembly inh)
O=C(O)COc1ccccc1/C=C1\SC(=Nc2ccc(F)cc2)N(c2ccc(F)cc2)C1=O	none (no result: HPGD inh, PNC assembly inh)
CCC(C)NC(=O)COc1ccc(S(=O)(=O)N2CCOCC2)cc1 (stereo not drawn)	ALDH1A1 block 5µM
CCNc1nc(NC(C)C)nc(Oc2ccc(=O)n(C)n2)n1	none (no result: HPGD inh, PNC assembly inh)
COC(=O)c1ccc(C(NC(=O)OCc2ccccc2)/C(C)=C/[C@@H](C)C(=O)NCc2cc(F)cc(F)c2)cc1 (stereo partly drawn)	ALDH1A1 block inconclusive (no result: PNC assembly inh)
Cc1c(CN2CCc3c([nH]c4ccccc34)C2CC(C)C)cnn1C (stereo not drawn)	none (no result: HPGD inh, PNC assembly inh)
Cn1c(=O)n(CCc2ccccc2)c(=O)c2c1nc1n2CCCN1CCc1ccccc1	ALDH1A1 block 11.2µM, PNC assembly inh inconclusive
C=C/C(C)=C/[C@@]1(C)SC(=O)C(C)=C1O	none (no result: PNC assembly inh)
CCC(=O)Nc1nc(-c2ccc3c(c2)CC(C)N3S(C)(=O)=O)cs1 (stereo not drawn)	none (no result: HPGD inh, PNC assembly inh)
COc1ccc2c(C)cc(=S)[nH]c2c1	ALDH1A1 block 32µM (no result: HPGD inh, PNC assembly inh)
O=C(CC1C(=O)NCCN1CC1CCCCC1)NCCc1ccc(F)cc1 (stereo not drawn)	none (no result: HPGD inh, PNC assembly inh)
O=C1CSC(c2cn(-c3ccccc3)nc2-c2cc3ccccc3o2)N1Cc1ccccc1 (stereo not drawn)	HPGD inh inconclusive, ALDH1A1 block inconclusive
Cc1cccnc1NC(=S)NC(=O)/C=C/c1ccco1	ALDH1A1 block inconclusive
O=C(N/N=C/c1cnc(N2CCOCC2)s1)c1ccccc1	none (no result: HPGD inh, PNC assembly inh)
O=c1c2ccccc2nc(COc2ccccc2)n1/N=C/c1ccco1	ALDH1A1 block inconclusive
Cc1cc(=O)oc(C)c1C(=O)OCC(=O)c1ccc2ccccc2c1	HPGD inh inconclusive, ALDH1A1 block inconclusive
Cc1ccc(S(=O)(=O)N2c3ccccc3NC(=O)CC2C)cc1 (stereo not drawn)	none
Cc1nnc(SCC(=O)Nc2cccc(S(=O)(=O)N(C)c3ccccc3)c2)s1	HPGD inh 0.022µM
COc1cc(/C=C2\SC(=O)N(CC(=O)Nc3cccc(C)c3)C2=O)cc([N+](=O)[O-])c1O	ALDH1A1 block 22µM (no result: HPGD inh, PNC assembly inh)
COc1ccc(CC(=O)O/N=C(\N)Cc2cccc3ccccc23)cc1	ALDH1A1 block inconclusive
c1ccc(CC2CCN(c3nnnn3-c3ccccc3)CC2)cc1	ALDH1A1 block 8.9µM
Cc1ccccc1NC(=O)Cn1nnc2ccccc21	none (no result: HPGD inh, PNC assembly inh)
CC(=O)N1CCN(S(=O)(=O)c2ccc(S(=O)(=O)NCC(C)C)cc2)CC1	PNC assembly inh inconclusive
COc1cc(C2NC(=S)NC(c3ccccc3)=C2C(C)=O)cc(Br)c1OCC(N)=O (stereo not drawn)	ALDH1A1 block 14µM (no result: HPGD inh, PNC assembly inh)
O=C(O)CC1NC(=O)N(C2CCCCC2)C1=O (stereo not drawn)	none (no result: HPGD inh, PNC assembly inh)
CC(C)O/C(=N\S(=O)(=O)c1ccc(Cl)cc1)c1ccccc1	PNC assembly inh inconclusive
CCN1C=CC2=C(C#N)C(N)C(C#N)(C#N)C(c3ccccc3C(F)(F)F)C2C1 (stereo not drawn)	ALDH1A1 block inconclusive
Cc1cc(OCCn2cc(/C(N)=N/O)c3ccccc32)ccc1Cl	none
CCCCn1c(N)c(N(CCOC)C(=O)CCc2ccc(OC)cc2)c(=O)[nH]c1=O	PNC assembly inh inconclusive
O=C(c1ccc2ccccc2c1)C1CCCN(C(=O)c2noc3c2CCCC3)C1 (stereo not drawn)	ALDH1A1 block 14.1µM (no result: HPGD inh, PNC assembly inh)
COc1ccc(C(=O)C2CCCN(C(=O)c3cc(C(C)C)no3)C2)cc1F (stereo not drawn)	ALDH1A1 block 1.58µM (no result: HPGD inh, PNC assembly inh)
CS(=O)(=O)N1CCCC(C(=O)NCCc2ccccc2)C1 (stereo not drawn)	none
COC(=O)c1cccc(Cn2cc([N+](=O)[O-])cn2)c1	none (no result: HPGD inh, PNC assembly inh)
Cn1ccs/c1=N\C(=O)Nc1cccc(Cl)c1	none (no result: HPGD inh, PNC assembly inh)
COC(=O)c1sccc1NC(=O)c1ccncc1	none
COc1cc(OC)c2c(=O)c(-c3ccccc3)c(C)oc2c1OC	ALDH1A1 block 14µM (no result: PNC assembly inh)
CC(=O)OC1CC2C(C)(C)CCC(=O)[C@@]2(C)C2CC[C@@]3(C)C(c4ccoc4)OC(=O)C4OC43[C@]12C (stereo partly drawn)	none (no result: PNC assembly inh)
O=C(Nc1ccccc1)Nc1cc([N+](=O)[O-])ccc1F	none
O=C1CC(c2cc(Br)ccc2F)c2cc3c(cc2N1)CCC3 (stereo not drawn)	PNC assembly inh -97
O=C(Cc1ccccc1)Nc1cccc(N2CCCC2)c1	HPGD inh inconclusive, ALDH1A1 block 14µM, PNC assembly inh inconclusive
CCN1C(=O)C2C(C1=O)N1C(c3ccccc3)C3C(=O)N(CC)C(=O)C3N1C2c1ccccc1 (stereo not drawn)	none
CC(=O)C(=[N+]=[N-])C(=O)NCc1ccccc1	none
C1COC1	none (no result: PNC assembly inh)
O=C(CSc1nc2ccccc2[nH]1)NCC1CCCO1 (stereo not drawn)	none
Cc1n(-c2ccccc2)c2ccc(Cl)cc2[n+]1CCO	none (no result: HPGD inh, PNC assembly inh)
COC(=O)CC1C(C)(C)C(OC(C)=O)C2[C@H](OC(C)=O)[C@]34O[C@]2(O)[C@]1(C)C3CC[C@]1(C)C4=CC(=O)OC1c1ccoc1 (stereo partly drawn)	none (no result: PNC assembly inh)
